Measured values as given in PubChem BioAssay AID1578 (Sanford-Burnham Center for Chemical Genomics, 2009).
About 3,000 (1%) of roughly 290,000 compounds were called active. Cut-off read from the data, not from the text of the source: active = inhibition mostly above about 36% (no sharp cut-off); inactive = mostly below about 34%. What follows is part of a selection rich in actives, with near analogues and random picks from the rest.

Assay: NOD1 signaling inhibitors, primary screen, cell-based, luminescence, uHTS (AID 1578);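 note: HEK-293T reporter cells stimulated with the NOD1 agonist gamma-tri-DAP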
Settings: NOD1-driven NF-kB luciferase reporter cells, at 4 µM, hits give high values

Row | SMILES | inhibition
1 | O=C(CCc1[nH]c2ccccc2c1Sc1ccccc1)NCCO | 91.3% (active)
2 | COC(=O)c1ccccc1NS(=O)(=O)c1ccc(NC(C)=O)cc1 | 0.6% (inactive)
3 | O=C(O)CCC(=O)Nc1ccc(N=Nc2ccccc2)cc1 | -26.1% (inactive)
4 | CCc1ccccc1NC(=O)CCc1c(C)nn(-c2ccc(N3CCOCC3)nn2)c1C | 20.1% (inactive)
5 | COC(=O)c1c(C)oc(C)c1S(=O)(=O)NCc1ccc(OC)cc1 | -3.5% (inactive)
6 | O=C(N/N=C(/c1ccccc1)c1ccncc1)c1ccc2c(c1)OCO2 | -26.7% (inactive)
7 | CC12CCC(=O)N1C(C(=O)Nc1nnc(SCc3ccccc3F)s1)CS2 (stereo not given) | -32.1% (inactive)
8 | CC1=CN2C(=N)/C(=C/c3ccc(C)o3)C(=O)N=C2S1 | -39.8% (inactive)
9 | Cc1cc(Sc2nnc(N)s2)c2ccccc2n1 | 53.2% (active)
10 | Cc1ccc(C(=O)NS(=O)(=O)c2ccc(N=NN(C)C)cc2)cc1 | 46.6% (active)
11 | Cc1c(/C=N/NC(=O)c2cccnc2)c2ccccc2n1Cc1ccccc1 | 38.8% (active)
12 | N#Cc1c(-c2ccccc2)nc(SCc2cccc(Cl)c2)[nH]c1=O | 18.9% (inactive)
13 | Nc1ncc(-c2ccccc2)c(-c2ccc(OCc3ccccc3)cc2O)n1 | 2.3% (inactive)
14 | O=C(N/N=C(\CC(=O)c1cccs1)C(F)(F)F)c1ccncc1 | -3.7% (inactive)
15 | O=C(NCc1ccccn1)c1nc(Cn2cc([N+](=O)[O-])cn2)no1 | -23.2% (inactive)
16 | O=S(=O)(/N=C(/NC(=S)Nc1ccccc1)c1ccccc1)c1ccc(Cl)cc1 | -32.1% (inactive)
17 | COC(=O)c1ccc2c(=O)n(Cc3ccco3)c(SCC(=O)Nc3cc(C)on3)nc2c1 | -44.8% (inactive)
18 | O=[N+]([O-])c1cc([N+](=O)[O-])c(Oc2ccc(Cl)c3cccnc23)cc1NN1CCCCC1 | 44.7% (active)
19 | Cc1cc(C)c(C)c(S(=O)(=O)N2CCCCC2C(=O)O)c1C (stereo not given) | 0.3% (inactive)
20 | CC(=O)Nc1ccc(Oc2cnccn2)cc1 | -8.8% (inactive)
21 | Clc1ccc(-n2nnc(-c3nccs3)n2)cc1Cl | 110% (active)
22 | Cc1cc(/C=N/Nc2ccc([N+](=O)[O-])cn2)c(C)n1-c1ccccc1 | -31.3% (inactive)
23 | CCN(CC)C(=S)SC1=CCS(=O)(=O)C1 | -17.5% (inactive)
24 | CCC(O)C1CCN(C(=O)c2cc(COc3ccc4ncccc4c3)on2)CC1 (stereo not given) | 52.9% (inactive)
25 | COc1cc(C(=O)Nc2scc(-c3ccc(C)cc3)c2C(=O)O)cc(OC)c1OC | 12.7% (inactive)

Row | SMILES | inhibition
26 | O=C(CS(=O)(=O)c1ccccc1)NCc1ccc(Cl)cc1 | -44.4% (inactive)
27 | CCSc1n[nH]c2nc3c(c(=O)n12)C1(CCCCC1)Cc1ccccc1-3 | -13.1% (inactive)
28 | COc1ccc(C(CC(=O)O)NC(=O)c2cccs2)cc1 (stereo not given) | -11.2% (inactive)
29 | N#C/C(=C(/O)c1ccccc1F)c1nc2cc(C(F)(F)F)ccc2s1 | -28.9% (inactive)
30 | CC(C)On1c(SCC(=O)N(C)C)nc2ccccc2c1=O | -1.8% (inactive)
31 | CCN(CC)c1ccc(N2C(=O)/C(=C\c3cccs3)SC2=S)cc1 | -102% (inactive)
32 | COC(=O)c1cc(C)nc2c1C(=O)C(=O)C=C2N1CCOCC1 | -6.2% (inactive)
33 | COc1cc(/C=C/C(=O)c2ccc(O)cc2)ccc1OCC#N | 29.2% (inactive)
34 | CCOC(=O)CNC(=O)CSc1ncnc2c1cnn2-c1ccccc1 | -10.2% (inactive)
35 | O=C(c1ccc(N2CCN(S(=O)(=O)c3ccccc3)CC2)c([N+](=O)[O-])c1)N1CCOCC1 | -3.7% (inactive)
36 | Cc1nn(C(=O)c2ccco2)c(C)c1Sc1ccc([N+](=O)[O-])cc1 | -7.1% (inactive)
37 | COC(=O)c1cccc(NC(=O)Cn2nnc3ccccc32)c1 | -17.8% (inactive)
38 | Cc1cccnc1Nc1ncnc(N)c1[N+](=O)[O-] | -32% (inactive)
39 | c1ccc(OCc2nnc3sc(C4COc5ccccc5O4)nn23)cc1 (stereo not given) | 1.5% (inactive)
40 | CCOc1ccc(CCNC(=O)COC(=O)C2CCN(S(=O)(=O)c3ccc(C)c(C)c3)CC2)cc1OCC | -4.1% (inactive)
41 | CCc1cccc2c(C(=O)COC(=O)c3cccc(S(=O)(=O)N(C)C4CCCCC4)c3)c[nH]c12 | 77.3% (active)
42 | Cc1cccc(NC(=S)Nc2ccccn2)c1 | -0.2% (inactive)
43 | COC(=O)c1c(N)sc(Cc2ccccc2)c1C | -28.7% (inactive)
44 | CN(C)S(=O)(=O)c1ccc(N2CCCC2)c(C(=O)Nc2ccccc2N2CCOCC2)c1 | -0.9% (inactive)
45 | COc1ccc(S(=O)(=O)N(C)C)cc1NC(=O)[C@H](Cc1ccccc1)N1C(=O)c2ccccc2C1=O | 2% (inactive)
46 | Cc1nn(CC(=O)N2CCC(C(N)=O)CC2)c(=O)c2nn(-c3ccccc3)c(C)c12 | -5.3% (inactive)
47 | O=C(C#Cc1ccccc1)c1cccc([N+](=O)[O-])c1 | 79.8% (active)
48 | CCOCCOC(=O)c1[nH]c2c(c1C)C(=O)CC(c1cc(OC)c(OC)c(OC)c1)C2 (stereo not given) | 4.2% (inactive)
49 | CC(C)(C)c1nnc(N/N=C/c2cc(Br)ccc2O)n(N)c1=O | 68.7% (active)
50 | Cc1nnn(C23C[C@@H]4C[C@@H](CC(C(=O)N5CCN(c6ccccc6)CC5)(C4)C2)C3)n1 | -7% (inactive)
